target: Glucocorticoid receptor (Homo sapiens) (UniProt P04150); assay: GR-GFP Redistribution (AID 450); conditions: U2OS GR-GFP nuclear translocation, laser cytometry, 2 h; series mostly up to 20.6 µM
Potency is read from the fitted curve at half-maximal effect.

Chain of Glucocorticoid receptor (Homo sapiens) (P04150 whole entry, looked up): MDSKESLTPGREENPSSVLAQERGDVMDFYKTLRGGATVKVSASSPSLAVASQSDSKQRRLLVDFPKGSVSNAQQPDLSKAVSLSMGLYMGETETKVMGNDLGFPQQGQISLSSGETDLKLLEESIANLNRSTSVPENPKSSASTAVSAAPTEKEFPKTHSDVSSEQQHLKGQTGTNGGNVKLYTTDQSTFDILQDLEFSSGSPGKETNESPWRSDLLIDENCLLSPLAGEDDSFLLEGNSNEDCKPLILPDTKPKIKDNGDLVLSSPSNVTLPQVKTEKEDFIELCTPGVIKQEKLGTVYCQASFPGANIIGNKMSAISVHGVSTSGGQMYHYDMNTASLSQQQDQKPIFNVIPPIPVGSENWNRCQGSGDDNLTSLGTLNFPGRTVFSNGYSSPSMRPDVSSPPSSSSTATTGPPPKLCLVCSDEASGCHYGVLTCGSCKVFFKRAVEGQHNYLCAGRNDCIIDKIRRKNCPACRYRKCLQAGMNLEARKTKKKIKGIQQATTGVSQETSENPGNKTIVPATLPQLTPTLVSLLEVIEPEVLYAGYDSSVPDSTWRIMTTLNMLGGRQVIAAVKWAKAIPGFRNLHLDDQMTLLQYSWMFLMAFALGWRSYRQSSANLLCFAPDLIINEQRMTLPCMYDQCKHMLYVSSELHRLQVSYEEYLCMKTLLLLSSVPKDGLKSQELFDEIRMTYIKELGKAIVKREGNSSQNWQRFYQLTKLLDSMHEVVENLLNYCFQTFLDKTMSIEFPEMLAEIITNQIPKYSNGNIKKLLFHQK

Potency, inactive:
CC1(C)CC(=O)C=C(NCc2ccncc2)C1 > 20.6 µM
COCC(C)Nc1ncnc2c1cnn2-c1ccc(Cl)cc1 (stereo not given) > 20.6 µM
CCOCCn1c(SC)nc2c1c(=O)[nH]c(=O)n2C > 20.6 µM
COc1cccc(C2/C(=C(\O)c3ccc4c(c3)OCCO4)C(=O)C(=O)N2CCCN(C)C)c1OC (stereo not given) > 20.6 µM
O=c1[nH]cnc2cc(-c3ccccc3)sc12 > 20.6 µM
C#CC1CN(Cc2ccccc2)CC(C#C)N1C (stereo not given) > 20.6 µM
N#CC1=C(C=Nc2ccccc2O)CCC1 > 20.6 µM
O=C(O)CCCC(=O)N1CCN(C(c2ccccc2)c2ccccc2)CC1 > 20.6 µM
Cc1nc(NCCO)c(C#N)c2c1COC(C)(C)C2 > 20.6 µM
CCN(CC)c1ncc(C)c(=O)[nH]1 > 20.6 µM
O=C(O)c1ccc(COc2c(F)c(F)c(F)c(F)c2F)o1 > 20.6 µM
CCOC(=O)c1ccc(-n2c(=O)[nH]c3ccccc3c2=O)cc1 > 20.6 µM
CCNC(=O)Nn1c(C)nnc1C > 20.6 µM
CC(=O)N/C(=N/c1nc(C)cc(C)n1)Nc1ccc(NC(C)=O)cc1 > 20.6 µM
COC(=O)[C@@H](N)Cc1ccc(O)cc1 > 20.6 µM
O=C(O)CC(NCc1ccco1)C(=O)OCCc1ccccc1 (stereo not given) > 20.6 µM
O=C(O)CN(c1ccccc1)C1SC(=O)NC1=O (stereo not given) > 20.6 µM
COc1ccc(CN(C)CCc2ccccn2)c(OC)c1OC > 20.6 µM
Cn1c(=O)c2c(nc(N3CCN(Cc4ccccc4)CC3)n2CC(=O)c2ccccc2)n(C)c1=O > 20.6 µM
O=S(=O)(/C=C/c1ccccc1)Nc1ccc2c(c1)OCO2 > 20.6 µM
COc1ccc(-c2cc3nc4n(c(=O)c3s2)CCOC4)cc1 > 20.6 µM
COc1cccc(Cn2c(NCc3ccccn3)nc3c2c(=O)n(C)c(=O)n3C)c1 > 20.6 µM
CCOc1ccc(/C(O)=C2/C(=O)C(=O)N(CCN(C)C)C2c2ccccc2)cc1Cl (stereo not given) > 20.6 µM
CCOC(=O)C1=C(N)N2C(=O)CSC2=C(C(=O)OC)C1 > 20.6 µM
CC1(C)Cc2c(c(-c3ccccc3Cl)[nH]c(=O)c2C#N)CO1 > 20.6 µM
Cn1c(/C(C#N)=C/Nc2ccccn2)nc2ccccc21 > 20.6 µM
c1ccc(SCc2nc3ccccc3[nH]2)nc1 > 20.6 µM
CC1(C)SC2[C@H](NC(=O)C(NC(=O)N3CCNC3=O)c3ccccc3)C(=O)N2C1C(=O)O (stereo not given in full) > 20.6 µM
O=C(c1ccco1)N1CCN(c2ncnc3c2[nH]c2ccccc23)CC1 > 20.6 µM
CSc1nc(N)nc(SCC(=O)OC(C)C)c1C#N > 20.6 µM
Cc1c(C2CC(=O)N(c3ccccc3)C2=O)[nH]n(-c2ccccc2)c1=O (stereo not given) > 20.6 µM
CCOC(=O)c1[nH]c2ccccc2c1NC(=O)CN(C)C > 20.6 µM
CCOc1ccc(C2/C(=C(/O)c3ccc(OC)cc3)C(=O)C(=O)N2c2cc(C)on2)cc1OC (stereo not given) > 20.6 µM
COc1ccc(-c2cc(=O)[nH]c(=O)[nH]2)cc1 > 20.6 µM
O=S1CCCSC1c1cccnc1 (stereo not given) > 20.6 µM
Cc1c(/C(O)=C2/C(=O)C(=O)N(CCN3CCOCC3)C2c2cccnc2)cnn1-c1ccccc1 (stereo not given) > 20.6 µM
CCOC(=O)C1=C(C)NC(=O)C1CC(=O)Nc1ccccc1 (stereo not given) > 20.6 µM
CC(C)c1nc2n[nH]c(N)c2c2c1CCCC2 > 20.6 µM
CC(C)=CCC(C)(C)CNC(=O)NC1CCCCC1 > 20.6 µM
COC(=O)NC(Nc1sc2c(c1C(N)=O)CCCC2)(C(=O)OC)C(F)(F)F (stereo not given) > 20.6 µM
